Inconclusive results are not listed. A call without a number means that no potency is given here. Some structures have more than one record in an assay (separate samples or runs), and their calls can disagree. Active and inactive are the calls of the source. Calls follow the shape of the full dose curve.
target: Thyrotropin receptor (Homo sapiens) (UniProt P16473); test: qHTS assay to identify small molecule agonists of the thyroid stimulating hormone receptor (TSHR) signaling pathway (AID 1224843); conditions: TSHR-HEK293 cells, cAMP HTRF, agonist mode, 30 min; series mostly up to 92.4 µM; activation: at the top concentration; also: nearly all actives have a fitted effect of over 45% in size
Description: National Center for Advancing Translational Sciences [NCATS]
NIH Chemical Genomics Center [NCGC]
U.S. Environmental Protection Agency [EPA]
National Institutes of Environmental Health Sciences [NIEHS]
National Toxicology Program [NTP]
U.S. Food and Drug Administration [FDA]
TSHR is the receptor for thyrotropin (thyroid stimulating hormone or TSH), a member of the glycoprotein hormone family. TSH is released by the anterior pituitary gland and is the main regulator of thyroid gland growth and development. Upon binding circulating thyrotropin, a G-protein signal cascade activates adenylyl cyclase and […] cAMP concentration is increased. cAMP is a key second messenger involved extensively in cellular signal transduction pathways associated with the majority of G-protein coupled receptors (GPCRs). The activation of these GPCRs by neurotransmitters, lipids, nucleotides, peptides and hormones results in the activation or the inhibition of plasma membrane-bound adenylate cyclase through heterotrimeric G-proteins. A cell-based TSHR assay was used to screen the Tox21 10K library for compounds that can modulate TSHR in agonist mode.
Tox21 Assay Protocol Summary:
TSHR-Hek293 cells were dispensed at 800 cells/4uL/well in 1536-well white plates using a Multidrop dispenser. […] The plates were incubated at room temperature for 30 min. 2.5 ul/well of cAMP-d2 and 2.5ul/well of anti-cAMP-cryptate was added respectively into the assay plates using a Flying Reagent Dispenser. After 1 hr incubation at room temperature, the fluorescence intensity in the plates was measured using an Envision plate reader. Each test compound was measured at 15 concentrations and in triplicates.
Potency is read from the fitted curve at half-maximal effect.

Thyrotropin receptor (Homo sapiens), sequence (P16473 whole entry, looked up): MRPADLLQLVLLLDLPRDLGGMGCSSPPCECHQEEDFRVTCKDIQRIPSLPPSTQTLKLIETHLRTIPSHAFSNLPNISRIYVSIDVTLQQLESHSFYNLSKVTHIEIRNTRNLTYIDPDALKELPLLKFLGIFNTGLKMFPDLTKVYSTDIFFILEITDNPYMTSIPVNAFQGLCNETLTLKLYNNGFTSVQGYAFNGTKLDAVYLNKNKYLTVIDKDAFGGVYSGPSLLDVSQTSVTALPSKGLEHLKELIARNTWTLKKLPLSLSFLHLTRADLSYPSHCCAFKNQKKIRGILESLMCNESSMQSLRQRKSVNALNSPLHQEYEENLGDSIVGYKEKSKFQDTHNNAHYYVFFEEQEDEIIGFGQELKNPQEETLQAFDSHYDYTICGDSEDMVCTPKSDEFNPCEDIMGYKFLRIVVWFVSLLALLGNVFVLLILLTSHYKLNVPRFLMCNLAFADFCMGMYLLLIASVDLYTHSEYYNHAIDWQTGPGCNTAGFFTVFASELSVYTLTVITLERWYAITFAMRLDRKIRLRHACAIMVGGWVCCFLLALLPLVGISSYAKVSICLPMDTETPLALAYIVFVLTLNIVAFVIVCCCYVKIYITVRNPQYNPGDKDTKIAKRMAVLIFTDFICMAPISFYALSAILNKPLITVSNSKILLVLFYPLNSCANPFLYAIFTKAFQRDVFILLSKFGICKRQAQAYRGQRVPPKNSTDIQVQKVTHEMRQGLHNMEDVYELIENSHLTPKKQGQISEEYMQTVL

| SMILES | Potency | activation |
| --- | --- | --- |
| CCCCCC1=CCCC1=O | inactive | – |
| O=S(=O)(O)c1ccc2ccccc2c1 | inactive | – |
| C=CCOC(=O)c1ccccc1C(=O)OCC=C | inactive | – |
| CCCCCOC(C)=O | inactive | – |
| C=C(C)C(=O)Nc1ccc(Cl)c(Cl)c1 | inactive | – |
| C=C(C)C(=O)OCCOCCOCCOC(=O)C(=C)C | inactive | – |
| FC(F)(F)c1ccc(Cl)c(Cl)c1 | inactive | – |
| CCc1cccc(C)c1N | inactive | – |
| O=C1CCC(N2C(=O)c3ccccc3C2=O)C(=O)N1 (stereo not given) | inactive | – |
| CCOC(=O)NNc1nncc2ccccc12 | inactive | – |
| CN(C)CCC(c1ccc(Cl)cc1)c1ccccn1 (stereo not given) | – | -13.5% (inactive) |
| OCCOCCN1CCN(C2=Nc3ccccc3Sc3ccccc32)CC1 | inactive | – |
| C#CCN(C)Cc1ccccc1 | inactive | – |
| O=C(O)CCCCCCCCCCC(=O)O | inactive | – |
| COc1ccc(Cl)cc1C(=O)NCCc1ccc(S(=O)(=O)NC(=O)NC2CCCCC2)cc1 | inactive | – |
| Cc1ccc2oc(=O)ccc2c1 | inactive | – |
| O=C(Oc1ccccc1)c1ccccc1 | – | -17% (inactive) |
| CCCCCC(N)=O | inactive | – |
| CCCCCCCCCCCCCCO | inactive | – |
| CCCCC(CC)COC(=O)CCCCC(=O)OCC(CC)CCCC (stereo not given) | inactive | – |

| SMILES | Potency | activation |
| --- | --- | --- |
| Cc1cccnc1 | inactive | – |
| O=C(O)c1ccc(C(=O)O)cc1 | inactive | – |
| Cc1ccc(N(C)C)cc1 | – | 2.25% (inactive) |
| C#C[C@]1(O)CC[C@H]2[C@@H]3CCC4=CC(=O)CC[C@@H]4[C@H]3CC[C@@]21C | – | 10.2% [at 42.5 µM] (inactive) |
| c1ccc2scnc2c1 | – | -0.3% (inactive) |
| O=c1[nH]nnc2ccccc12 | inactive | – |
| C=C(C)C(=O)O[C@H]1C[C@@H]2CC[C@@]1(C)C2(C)C | inactive | – |
| CC(=O)CC(=O)Nc1ccccc1C | 9.8 µM (active) and inactive | – |
| CCCCCCCCC/C=C/CC1CC(=O)OC1=O (stereo not given) | inactive | – |
| Nc1ccccc1[N+](=O)[O-] | inactive | – |
| CCCCCCCC(=O)OC | inactive | – |
| CC(=O)CC(=O)Nc1ccccc1 | 19.3 µM (active) and inactive | – |
| Oc1cccc2ccccc12 | inactive | – |
| Cc1cnc(C(=O)NCCc2ccc(S(=O)(=O)NC(=O)NC3CCCCC3)cc2)cn1 | – | -0.312% [at 42.5 µM] (inactive) |
| N[C@@H](Cc1cc(I)c(Oc2cc(I)c(O)c(I)c2)c(I)c1)C(=O)O | inactive | – |
| CC(=O)Nc1ccccc1 | inactive | – |
| ON=C1CCCCC1 | inactive | – |
| CCC(O)OCCCOC (stereo not given) | inactive | – |
| COc1ccc(Nc2ccccc2)c(C)c1 | inactive | – |
| CC1=CCC2CC1C2(C)C (stereo not given) | inactive | – |

— PubChem BioAssay (Tox21)
